Reference: PubChem BioAssay AID651812 (National Center for Advancing Translational Sciences (NCATS), 2012)
The campaign covered roughly 2,100 compounds. About 650 (31%) were called active. Inconclusive results (about 16%) are left out. Calls come from the whole dose curve; as a rule, active = well fitted inhibition curve with a large enough effect; inconclusive = small, poorly fitted or top-dose-only effect; inactive = flat fitted curve, though single readings scatter. This is one part of the list.

Experiment: qHTS for inhibitors of Vif-A3G interactions: Cherry picks; note: nearly all actives have a fitted effect of over 80% in size
Conditions: HeLa A3G-eYFP + Vif (tagged APOBEC3G with the HIV-1 protein that degrades it), 24 h; Potency: eYFP fluorescence increase; series mostly up to 36.9 µM
Summary of the method: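 HeLa cells stably expressing A3G-eYFP and Vif, cultured overnight then exposed to compounds at several concentrations for 24 hours at 37 C, 5% CO2; cellular yellow fluorescence (488 nm ex, 500-530 nm em) imaged on Acumen, MG132 positive control.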
Potency is the fitted concentration of half-maximal effect.

Potency, active:
CCc1ccc(C2=NN(S(C)(=O)=O)C(c3cccs3)C2)cc1 (stereo not given) 25 µM, Cn1cccc1/C=C1\SC(=O)N(c2ccc(O)cc2)C1=O 20.6 µM, Cc1ccc(NC(=O)c2ccc(NCc3ccco3)c([N+](=O)[O-])c2)cc1Cl 18.4 µM, CN(C)c1ccc(/C=C/c2nccc3ccccc23)cc1 23.1 µM, Cc1cc(N/N=C/c2ccc([N+](=O)[O-])o2)nc2ccccc12 20.6 µM, Cc1cc(C)c(/C=C2\C(=O)Nc3ccccc32)[nH]1 18.4 µM, Cc1cc(-c2ccccc2)c2c3c(c(-c4ccccc4)n2n1)c(=O)n(C)c(=O)n3C 18.4 µM, CCSC1=N/C(=C\C=C2/Oc3ccccc3N2CC)C(=O)S1 14.6 µM, CN1C2CCC1/C(=C/c1cccn1C)C(=O)/C2=C\c1cccn1C 18.4 µM, COC1=C/C(=C/c2c(N)n3nc(-c4ccc(C)cc4)sc3nc2=O)C=CC1=O 14.6 µM, N#C/C(N=Nc1ccccc1O)=N\Nc1ccccc1O 14.6 µM, CC(C)NC(=S)N/N=C/c1sc(N2CCCCC2)nc1-c1cccs1 23.1 µM, CCc1cc(/C=C/c2ccnc3ccccc23)ccc1N(C)C 18.4 µM, CC(=O)Oc1ccc(N2C(=O)c3cccc4c([N+](=O)[O-])ccc(c34)C2=O)cc1 1.46 µM, Cc1ccc2nc(/C(C#N)=C/c3ccc(-c4ccc(F)cc4F)o3)[nH]c2c1 23.1 µM, Cc1[nH]c2ccccc2c1/C=C/c1ccc2ccccc2n1 18.4 µM, CC(=O)N1CCc2nc3sc(C(=O)c4ccc(F)cc4)c(N)c3c(C(F)(F)F)c2C1 18.4 µM, CCOC(=O)c1ccc(NC(=O)CSc2nc(-c3cccs3)cc(C(F)(F)F)c2C#N)cc1 20.6 µM, COc1ccc(C(=O)Nc2cc(C(C)=O)c(/C=C/N(C)C)oc2=O)cc1 15.8 µM, Cc1cc(C)c2cc3c(N)c(C(=O)Nc4c(C)[nH]c(=O)[nH]c4=O)sc3nc2c1 18.4 µM, CC[n+]1c(/C=C/Nc2ccccc2)oc2ccc(OC)cc21 20.6 µM, COc1ccc2nc3ccccc3nc2c1NC(=O)c1ccc(Cl)cc1 20.6 µM, CC(C)CC[n+]1ccccc1/C=C/c1ccc(N(C)C)cc1 20.6 µM, CCSC1=NSC2=NC(=O)/C(=C\c3coc4ccccc4c3=O)C(=N)N12 23.1 µM, CC(=O)c1ccc2cccc3c2c1N=CN3C 15.8 µM, CCOC(=O)c1c(Nc2ccc(Cl)cc2)sc(/C=C2\C=Nc3ccccc32)c1O 13 µM, CCC(C)n1c(NC(=O)c2ccccc2)c(C#N)c2nc3ccccc3nc21 (stereo not given) 18.4 µM, CCN(CC)c1ccc2c(c1)oc(=O)c1c(Cl)cc(=O)oc12 23.1 µM, Cc1[nH]c2ccccc2c1/C=N/Nc1ccc([N+](=O)[O-])cc1 13 µM, CCOC(=O)N1CCN(/C=C(\C#N)c2nc3ccccc3s2)CC1 18.4 µM, CCN(CC)c1ccc2cc(-c3nc(-c4cc(OC)c(OC)c(OC)c4)no3)c(=O)oc2c1 0.58 µM, Cc1ccc(NC(=O)/C(C#N)=C\c2ccc(-c3ccc(Cl)cc3)o2)c(C)c1 7.31 µM, COC(=O)Cn1c(C)c(/C=C/c2cc[n+](C)cc2)c2ccccc21 13 µM, O=C(NCc1ccccc1)c1cccc2c1C(=O)c1ccc(/C=C/c3ccccc3)cc1S2(=O)=O 18.4 µM, COc1ccc(-n2c(O)c(/C=N/NS(=O)(=O)c3ccc(C)c([N+](=O)[O-])c3)c3ccccc3c2=O)cc1OC 11.6 µM, Cc1[nH]c2ccccc2c1/C=C/c1cc[n+](C)cc1 4.44 µM, C=CCN1C(=O)C2(NNc3ccccc3O2)c2ccccc21 (stereo not given) 12.5 µM, CC(OC(=O)/C(C#N)=C/c1ccc(N(C)C)cc1)C(=O)N(C)Cc1ccccc1 (stereo not given) 18.4 µM

Potency, inactive:
Cc1cc(N2CCN(Cc3cn(C)nc3-c3ccccc3F)CC2)cc(C)n1, Cc1ccc(CN(C(=O)c2ccccc2F)c2ccccn2)o1, COc1ccc(NC2=CC(=O)CC(c3ccccc3)C2)c(OC)c1 (stereo not given), COc1ccc(S(=O)(=O)N2c3ccccc3OCC2CC(=O)O)cc1 (stereo not given), O=C(Nc1cc(=O)[nH]c(=O)[nH]1)c1cc(Cl)ccc1Cl, COc1ccc(NC(=O)C2(C)Cc3c(-c4cccc(NC(C)=O)c4)ccnc3O2)cc1 (stereo not given), Cc1cccc(Nc2nnc(SC/C(O)=C(\C#N)c3nc4ccccc4[nH]3)s2)c1, Cc1cccc(N2CCN(Cc3cn(C)nc3-c3ccccc3F)CC2)n1, COc1ccc(/C=N/NC(=O)c2ccccc2Cl)cc1CSc1nc2ccccc2s1, COc1cc(-c2noc(C)c2C#Cc2ccc(N)cc2)cc(OC)c1OC, COc1cc2c(cc1OC)C(C)N(C(=O)c1cc(Cl)nc(Cl)c1)CC2 (stereo not given), Cc1ccc(N2C(=O)CS/C2=C(\C(Cl)=C(Cl)Cl)[N+](=O)[O-])cc1, COc1ccc(C(=O)c2cc([N+](=O)[O-])ccc2N2CCCC2)cc1, CCn1ncc(/C=N\NC(=O)c2csc3ccccc23)c1C, Cc1cccc(CSc2nc(-c3cccs3)ccc2C#N)c1, Cc1ccc(C(=O)NC(=C(Cl)Cl)S(=O)(=O)c2ccc(Cl)cc2)cc1, CCOc1ccc(C(=O)COC(=O)Cc2n[nH]c(=O)c3ccccc23)cc1, CCOC(=O)CSC1=C(C#N)C(c2ccc(C)s2)CC(=O)N1 (stereo not given), COc1ccc(-c2cc(NC=O)c3ncc(-c4ccc(C(C)=O)cc4)n3c2)cc1OC, COc1ccc2cc(C(=O)C3CCCN(Cc4ccccn4)C3)ccc2c1 (stereo not given), COc1ccc(Nc2nc(C)nc3sc4c(c23)CCC4)cc1O, CCN(CC)c1ccc(/C=N/NC(=O)c2ccco2)cc1, COc1ccc2oc(=Nc3ccccc3)c(-c3nc4ccccc4[nH]3)cc2c1, CC(=O)c1cccc(-c2ccnc3c2CC(C(=O)NCC2CC2)O3)c1 (stereo not given), O=C(Cn1ncc(Cl)c(Cl)c1=O)NC(=O)NC1CCCCC1, CC#Cc1cc2c(cc1O)CCC1C2CCC2(C)C(O)CCC12 (stereo not given), Cc1c(C(=O)Nc2cnccn2)oc2ccccc12, COc1ccc(COn2c(=O)c(C)[n+]([O-])c3ccccc32)cc1OC, CCCCn1c(N)c(N(CCC(C)C)C(=O)c2ccc([N+](=O)[O-])o2)c(=O)[nH]c1=O, CCOC(=O)c1cnc(-n2nc(C)cc2C)nc1NNc1cc(C)nc(-c2ccccc2)n1, CCN(CC)c1nc(C)c(C(=S)Nc2cc([N+](=O)[O-])ccc2Cl)s1, CCC(C)[C@H](NC(=O)N1CC(=O)Nc2ccccc21)C(=O)Nc1ccccc1C (stereo not given in full), Cc1cccc(C(=O)Nc2nnc(C3=COCCO3)o2)c1, CC(=O)Nc1cccc(-c2ccnc3c2CC(C)(C(=O)NCc2ccccc2)O3)c1 (stereo not given), COc1cccc(N2CC(O)=C(c3nc4ccccc4s3)C2=N)c1, CCOc1cc(S(=O)(=O)NCc2ccc(OC)cc2)c(OCC)cc1-n1cnnn1, Cc1ccc(C=Nc2ccccc2C(N)=O)s1, COc1ccc(-c2cc(NC=O)c3ncc(-c4ccc(OC)c(OC)c4)n3c2)cc1OC, COc1ccc(-c2cc3ccccc3oc2=O)cc1NC(=S)NC(=O)c1ccc2c(c1)OCCO2, CC(=O)c1c(C)oc2c1cc(NS(=O)(=O)c1ccc(Br)cc1)c1ccccc12, COc1ccccc1/C=N/NC(=O)c1cc2c(OC)c(OC)ccc2[nH]1, CCOC(=O)C1=C(C)N=c2sc(=Cc3cc(Cl)c(OCC(=O)O)c(Cl)c3)c(=O)n2C1c1cccc(OC)c1 (stereo not given), COc1cccc(N2CCN(Cc3nc4scc(-c5ccccc5)c4c(=O)[nH]3)CC2)c1, COc1ccc(N(C(=O)C(C)C)S(=O)(=O)c2cccs2)cc1, CSc1nc2ccccc2cc1/C=C(\C#N)c1cccc(C)c1, Cc1ccc2ccc3c(c2n1)NS(=O)(=O)c1ccc(C(F)(F)F)cc1-3, CC(C)(C)C(=O)/C(=C/c1ccc(Cl)cc1)n1cncn1, CC1(C(=O)NCc2ccc(F)c(F)c2)Cc2c(-c3cccc(C(N)=O)c3)ccnc2O1 (stereo not given), S=C(Nc1ccccc1)N1CCn2c1nc1ccccc12, Cc1ccc2nc(-c3ccccn3)c(Nc3ccccc3C)n2c1, COc1ccc(N/C=C/c2nc(SC)nnc2C)cc1, COc1ccc(-n2nnnc2S(=O)(=O)Cc2ccc(C(=O)O)cc2)cc1, COc1ccc(C(=O)Nc2cccc(/C=C/c3nc4ccccc4c(=O)[nH]3)c2)cc1, O=C1CCCN1c1ccc(S(=O)(=O)Nc2ccc3c(c2)OCCO3)cc1, Cc1cccc(C(=O)NC(=S)N2CCc3ccccc3C2)c1, CCCc1nc2c(C)cc(Br)cn2c1Cc1ccccc1, COc1ccc(N/C=C/C(=O)c2cc(OC)c(OC)c(OC)c2)cc1, Cc1cc(NC(=O)NC(=O)c2ccccc2NC(=O)C(C)N)ccc1Oc1ncc(Br)cn1 (stereo not given), O=C(COC(=O)C12CC3CC(CC(Cl)(C3)C1)C2)N1CCCCC1, CC1(C(=O)NCc2ccccc2)Cc2c(-c3cccc(C(N)=O)c3)ccnc2O1 (stereo not given), COc1cc(C(=O)N2CC(=O)Nc3ccccc32)cc(OC)c1OC, O=[N+]([O-])c1ccccc1SNc1ccccc1
